Rows were chosen to be rich in hits. Some 2.8% of all compounds tested hit in one or more screens of this group.
SMARCA2 act = increases SMARCA2 function in MMTV reporter cells; MG213 cells, MMTV-luciferase reporter, dexamethasone, overnight; activation, % at 9.1 µM; actives 1% (n = 370,000); in the data active = activation above about 7.8%;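 note: 0% = vehicle wells and 100% = reference activator wells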
KLK7 zymogen act = activators of human kallikrein-7 zymogen; AID 652039; purified proKLK7, EDANS-DABCYL substrate fluorescence; 100% is mature enzyme control, 0% vehicle; P49862; actives 0.9% (n = 370,000); activation, % at 7 µM;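 active = activation above the mean of all tested compounds plus 3 SD, computed per campaign excluding outliers beyond control limits, cut at about 13% in these data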
Target sequence (P49862 whole entry, looked up): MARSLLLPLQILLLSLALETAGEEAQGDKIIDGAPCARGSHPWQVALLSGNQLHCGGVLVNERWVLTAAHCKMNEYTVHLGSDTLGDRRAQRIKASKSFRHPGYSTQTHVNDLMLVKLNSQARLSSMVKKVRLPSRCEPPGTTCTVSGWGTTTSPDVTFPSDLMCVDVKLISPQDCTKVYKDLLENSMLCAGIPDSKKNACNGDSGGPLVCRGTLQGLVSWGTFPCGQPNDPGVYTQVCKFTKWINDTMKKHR
bovine MsrA act = activators of bovine methionine sulfoxide reductase A; purified bovine MsrA, absorbance read-out; activation, % at 10.6 µM; actives 0.3% (n = 360,000); AID 602163; in the data active = activation above about 7.5%;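 note: 0% = vehicle and 100% = reference activator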
MsrA inhibitor = bovine MsrA inhibition; inhibition, % at 15.5 µM; AID 651718; actives 0.75% (n = 360,000); purified bovine MsrA, absorbance read-out; in the data active = inhibition above about 4.5%;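 note: 0% = vehicle wells with enzyme and 100% = reference inhibitor wells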
proKLK7 act conf = proKLK7 activation, confirmation | shares compounds with KLK7 zymogen act | purified proKLK7, EDANS-DABCYL substrate fluorescence; scaled: vehicle 0, mature enzyme 100 | activation, % at 7 µM | actives 68% (n = 3,200) | AID 686949;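 active = activation, as change over the incubation, above the mean of all tested compounds plus 3 SD, cut at about 13% in these data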
EDANS-DABCYL int = optically interferes with EDANS-DABCYL signal, flagging KLK7 hits; shares compounds with KLK7 zymogen act; EDANS-DABCYL substrate fluorescence interference, no enzyme, 4 h; solvent 0%, active enzyme control 100%; activation, % at 7 µM; actives 80% (n = 3,200);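 active = activation above the all-compound mean plus 3 SD, ignoring values outside control-based bounds, cut at about 4.8% in these data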;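 note: value is the 4 h activation minus the activation read at time zero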
Starred values were filed as active, the others as inactive.

What do the screens show for `Nc1ccc2nc3n(c(=O)c2c1)CCC3`?
SMARCA2 act: -1; KLK7 zymogen act: 17*; bovine MsrA act: -9; MsrA inhibitor: 0; proKLK7 act conf: 10; EDANS-DABCYL int: 12*

Results for Oc1ccc(C=Nc2ccccc2-c2nc3ccccc3[nH]2)cc1 ?
SMARCA2 act: 1; KLK7 zymogen act: 81*; bovine MsrA act: -4; MsrA inhibitor: 4; proKLK7 act conf: 30*; EDANS-DABCYL int: 29*

Results for O=C(O)c1cc(-c2cccc(Cl)c2)nc2nc(N3CCCCC3)sc12 ?
SMARCA2 act: 4; KLK7 zymogen act: 26*; bovine MsrA act: -6; MsrA inhibitor: 1; proKLK7 act conf: 31*; EDANS-DABCYL int: 31*

How did Nc1nc2c(C(=O)N3CCCC3)nnn2c2ccccc12 do in these assays?
SMARCA2 act: 4; KLK7 zymogen act: 19*; MsrA inhibitor: 2; proKLK7 act conf: 22*; EDANS-DABCYL int: 20*

How did O=C(O)COc1ccccc1/C=N/Nc1ccc(S(=O)(=O)Nc2ccc(Cl)cc2)cc1[N+](=O)[O-] do in these assays?
SMARCA2 act: -3; KLK7 zymogen act: 0; bovine MsrA act: -2; MsrA inhibitor: 4

What do the screens show for `C[C@H]1/C=C/CC(=O)N[C@@H](c2ccc3ccccc3c2)[C@@H](C)/C=C/CC(=O)N[C@H]1c1ccc2ccccc2c1`?
SMARCA2 act: 0; KLK7 zymogen act: 0

How did O=C(CCl)N1CCN(S(=O)(=O)Cc2ccccc2)CC1 do in these assays?
SMARCA2 act: 1; KLK7 zymogen act: 0; bovine MsrA act: 0; MsrA inhibitor: 0

What do the screens show for `CSc1nc(N2CCOCC2)nc2ccc(C)cc12`?
SMARCA2 act: 1; KLK7 zymogen act: 35*; bovine MsrA act: -4; MsrA inhibitor: 1; proKLK7 act conf: -31; EDANS-DABCYL int: -43

Results for COc1cccc2[nH]c3c(=O)n(CCN(C)C)cnc3c12 ?
SMARCA2 act: 2; KLK7 zymogen act: 49*; bovine MsrA act: -3; MsrA inhibitor: 1; proKLK7 act conf: 15*; EDANS-DABCYL int: 14*

Results for NC(=O)[C@@H]1CCCN1C(=O)[C@@H](Cc1ccccc1)NC(=O)[C@H]1O[C@@H](n2ccc(N)nc2=O)[C@H](O)[C@@H]1O ?
SMARCA2 act: -2; KLK7 zymogen act: 0; MsrA inhibitor: 0

Results for CNC(=S)NNC(=O)c1cccn(Cc2ccc(Cl)cc2Cl)c1=O ?
SMARCA2 act: 0; KLK7 zymogen act: 15*; MsrA inhibitor: 1; proKLK7 act conf: 30*; EDANS-DABCYL int: 42*

How did CCCS(=O)(=O)c1c(S(=O)(=O)CCC)c2c(N)cccn2c1C(=O)c1ccccc1 do in these assays?
SMARCA2 act: -1; KLK7 zymogen act: 0; bovine MsrA act: -7; MsrA inhibitor: 0

What do the screens show for `CC(=O)N1CCN(C2=NC(=O)/C(=C\c3cccs3)S2)CC1`?
SMARCA2 act: 7; KLK7 zymogen act: 0; bovine MsrA act: -6; MsrA inhibitor: 2

Results for COc1cc(C2C(C#N)=C(N)OC3=C2C(=O)CC(C)(C)C3)c([N+](=O)[O-])cc1OC (stereo not given) ?
SMARCA2 act: -1; KLK7 zymogen act: 20*; bovine MsrA act: -1; MsrA inhibitor: 1; proKLK7 act conf: 21*; EDANS-DABCYL int: 18*

Results for Cn1nnnc1SCC(=O)NCc1ccc2c(c1)OCO2 ?
SMARCA2 act: 2; KLK7 zymogen act: 0; bovine MsrA act: -1; MsrA inhibitor: 0

Results for COc1cc2c(cc1OC)CN(C(=O)c1ccccc1C(=O)O)CC2 ?
SMARCA2 act: 6; KLK7 zymogen act: 16*; bovine MsrA act: -3; MsrA inhibitor: 0; proKLK7 act conf: 7; EDANS-DABCYL int: 5.2*

How did Oc1c(Br)cc(C=Nc2ccc3nc(-c4ccccc4)[nH]c3c2)c(O)c1Br do in these assays?
SMARCA2 act: 2; KLK7 zymogen act: -12; MsrA inhibitor: 3

What do the screens show for `COc1ccc(CNC(=S)NNC(=O)c2cc3ccccc3o2)cc1`?
SMARCA2 act: -2; KLK7 zymogen act: 17*; bovine MsrA act: -2; MsrA inhibitor: 1; proKLK7 act conf: 21*; EDANS-DABCYL int: 21*

Results for O=S1(=O)c2cc(Cl)ccc2N2CC[C@H](C2)N1Cc1ccc(Cl)c(Cl)c1 ?
SMARCA2 act: -4; KLK7 zymogen act: 0; MsrA inhibitor: 0

What do the screens show for `Nc1ccccc1-c1nc2ccccc2c(=O)o1`?
SMARCA2 act: 1; KLK7 zymogen act: 15*; bovine MsrA act: -2; MsrA inhibitor: 0; proKLK7 act conf: 6; EDANS-DABCYL int: 4

Results for CCOC(=O)C(=O)Cc1nc2ccccc2s1 ?
SMARCA2 act: 3; KLK7 zymogen act: 13*; bovine MsrA act: 3; MsrA inhibitor: 2; proKLK7 act conf: 4; EDANS-DABCYL int: 5.3*

What do the screens show for `COc1cc(OC)c2c(C)c(Cl)c(=O)oc2c1`?
SMARCA2 act: 2; KLK7 zymogen act: 15*; bovine MsrA act: -1; MsrA inhibitor: 0; proKLK7 act conf: 78*; EDANS-DABCYL int: 72*

Results for Cc1coc2c1c(C)cc1oc(=O)c(CC(=O)N[C@@H](CC(C)C)C(=O)O)c(C)c12 ?
SMARCA2 act: 0; KLK7 zymogen act: 11; bovine MsrA act: -13; MsrA inhibitor: 0

What do the screens show for `Cc1c(O)ccc2cc(S(=O)(=O)c3ccccc3)c(=O)oc12`?
SMARCA2 act: -3; KLK7 zymogen act: 45*; bovine MsrA act: -3; MsrA inhibitor: 2; proKLK7 act conf: 70*; EDANS-DABCYL int: 73*

How did Cc1cccc(CN2[C@H](COCc3ccccc3)C=CS2(=O)=O)c1 do in these assays?
SMARCA2 act: -3; KLK7 zymogen act: -1; bovine MsrA act: -4; MsrA inhibitor: 0

What do the screens show for `COc1ccc(-c2cnc3cccnn23)cn1`?
SMARCA2 act: -1; KLK7 zymogen act: 39*; bovine MsrA act: -4; MsrA inhibitor: 0; proKLK7 act conf: 27*; EDANS-DABCYL int: 38*

How did CC(=O)Nc1nc2ncccn2c1-c1ccc(F)c(F)c1 do in these assays?
SMARCA2 act: 0; KLK7 zymogen act: 21*; proKLK7 act conf: 27*; EDANS-DABCYL int: 26*

Results for c1ccc(Cc2cnc(N3CCN(Cc4ccc5c(c4)OCCO5)CC3)nc2)cc1 ?
SMARCA2 act: -8; KLK7 zymogen act: 1; MsrA inhibitor: 0

What do the screens show for `COc1ccc(S[C@]2(C(=O)N3CCN(C(C)=O)CC3)CC(=O)N(C(=O)Nc3ccc(C)c(Cl)c3)[C@@H]2c2ccc(OC)cc2)cc1`?
SMARCA2 act: 0; KLK7 zymogen act: 0

Results for CNc1cncc(-c2ccccc2CO)n1 ?
SMARCA2 act: 5; KLK7 zymogen act: 26*; bovine MsrA act: -6; MsrA inhibitor: 2; proKLK7 act conf: 12; EDANS-DABCYL int: 15*

How did CCC(O)(c1ccc(NC(=O)OC(C)(C)C)cc1)c1cc(OC)cc(OC)c1 (stereo not given) do in these assays?
SMARCA2 act: -4; KLK7 zymogen act: 0

Screening data: PubChem, The Scripps Research Institute Molecular Screening Center
